Assay results reported in PubChem BioAssay (NCATS).
Results filed as inconclusive are left out. Entries that show only a call come without a potency. The source made the active and inactive calls. Calls follow the shape of the dose curve; as a rule, active = well fitted inhibition curve with a large enough effect; inconclusive = small, poorly fitted or top-dose-only effect; inactive = flat fitted curve, though single readings scatter.

Key:
Test in all cases: qHTS profiling for inhibitors of Plasmodium falciparum proliferation (AID 504749); also: nearly all actives have a fitted effect of over 60% in size
Conditions in all cases: P. falciparum in erythrocytes, SYBR Green DNA, 72 h; series mostly up to 28.7 µM
CP237 = system: CP237
Procedure, shortened: (§1)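 SYBR Green fluorescence (ex 485 nm, em 535 nm) reports parasite DNA after 72 h compound exposure of infected red cells at 0.3% parasitemia, 2.5% hematocrit; signal normalized to 0.29 uM artemisinin and vehicle wells.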

CP238 = system: CP238
Procedure, shortened: as §1

CP247 = system: CP247
Procedure, shortened: as §1

CP250 = system: CP250
Procedure, shortened: as §1

CP252 = system: CP252
Procedure, shortened: as §1

CP256 = system: CP256
Procedure, shortened: as §1

CP260 = system: CP260
Procedure, shortened: as §1

CP262 = system: CP262
Procedure, shortened: as §1

CP265 = system: CP265
Procedure, shortened: as §1

CP266 = system: CP266
Procedure, shortened: as §1
Potency is read from the fitted curve at half-maximal effect.

SMILES	Potency (CP237)	Potency (CP238)	Potency (CP247)	Potency (CP250)	outcome (CP252)	outcome (CP256)	Potency (CP260)	outcome (CP262)	Potency (CP265)	outcome (CP266)
NC(=O)CC[C@@H](N)C(=O)O	inactive	inactive	inactive	inactive	inactive	inactive	inactive	inactive	inactive	inactive
O=C(CN1CCNCC1)NC1CCCCC1	inactive	inactive	inactive	inactive	inactive	inactive	inactive	inactive	inactive	inactive
FC(F)(F)C(Cl)Br (stereo not drawn)	inactive	inactive	inactive	inactive	inactive	inactive	inactive	inactive	inactive	inactive
CCCCCCCCCCCCCCCCC(C(=O)O)C(O)(CC(=O)O)C(=O)O (stereo not drawn)	inactive	inactive	11.2 µM (active)	inactive	inactive	inactive	inactive	inactive	inactive	inactive
CCCCCCCCCCC(CO)CCCCCCCC (stereo not drawn)	inactive	inactive	inactive	inactive	inactive	inactive	inactive	inactive	inactive	inactive
O=C(O)CCCc1ccccc1	inactive	inactive	inactive	inactive	inactive	inactive		inactive	inactive	
O=C(O)c1cc(=O)c2ccccc2o1	inactive	inactive	inactive	inactive	inactive	inactive	inactive	inactive	inactive	inactive
CC(C(=O)O)c1ccc2c(c1)Cc1cccnc1O2 (stereo not drawn)	inactive	inactive	inactive	inactive	inactive	inactive	inactive	inactive	inactive	inactive
O=C(OOC(=O)c1ccccc1)c1ccccc1	inactive	inactive	inactive	inactive	inactive	inactive	inactive	inactive	inactive	inactive
CC(=O)Nc1ccc(C(=O)O)cc1	inactive	inactive	inactive	inactive	inactive	inactive	inactive	inactive	inactive	inactive
COc1ccc(C(=O)NCc2ccc(OCCN(C)C)cc2)cc1OC	inactive	inactive	inactive	inactive	inactive	inactive	inactive	inactive	inactive	inactive
CN1CCN(C(=O)C2CCCCC2)CC1	inactive	inactive	inactive	inactive	inactive	inactive	inactive	inactive	inactive	inactive
CCCCCCCCCCCCCCCCN	inactive	inactive	inactive	inactive	inactive	inactive		inactive	inactive	
NS(=O)(=O)c1cc2c(cc1C(F)(F)F)NCNS2(=O)=O	inactive	inactive	inactive	inactive	inactive	inactive	inactive	inactive	inactive	inactive
O=c1[nH]cnc2nc[nH]c12	inactive	inactive	inactive	inactive	inactive	inactive	inactive	inactive	inactive	inactive
O=C(O)CNC(=O)c1ccccc1I	inactive	inactive	inactive	inactive	inactive	inactive	inactive	inactive	inactive	inactive
COc1ccc(Cc2cnc(N)nc2N)cc1OC	inactive	inactive	inactive	inactive	inactive	inactive		inactive	inactive	inactive
Cc1cc(=O)[nH]c(=S)[nH]1	inactive	inactive	inactive	inactive	inactive	inactive	inactive	inactive	inactive	inactive
CCCCCC(N)=O	inactive	inactive	inactive	inactive	inactive	inactive	inactive	inactive	inactive	inactive
CC(C)=CCC/C(C)=C/CO	inactive	inactive	inactive	inactive	inactive	inactive	inactive	inactive	inactive	inactive
COc1ccc2cc(CCC(C)=O)ccc2c1	inactive	inactive	inactive	inactive	inactive	inactive	inactive		inactive	
O=C(/C=C/c1ccccc1)OCc1ccccc1	inactive	inactive	inactive	inactive	inactive	inactive	inactive	inactive	inactive	inactive
